From PubChem BioAssay (NCATS) come the findings set out here.

The target of assay [1] is Galactokinase (Homo sapiens) (UniProt P51570). Briefly: qHTS Validation Assay for Inhibitors of Human Galactokinase (GALK) (AID 493189). Particulars: purified human GALK enzyme activity, qHTS 7-point titration; series mostly up to 57.5 µM. The method in brief:
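5 nM GALK / 100 uM galactose / 35 uM ATP, 20 mM HEPES pH8.0, 5 mM MgCl2, 60 mM NaCl, 1 mM DTT, 0.01% BSA (final). RT 1 h; Kinase-Glo Plus luminescence.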
In general terms: qHTS replaces the single test concentration by a dilution series.

Assay [2] in a line: Validation screen for small molecules that induce DNA re-replication in SW480 colon adenocarcinoma cells (AID 504364). Conditions: DNA re-replication phenotype (high-content imaging); series mostly up to 46.1 µM. The method in brief: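 Image-based qHTS: compounds were incubated with SW480 cells for 48 hr, nuclei stained with Hoechst, and per-nucleus fluorescence intensity scanned to flag cells with excess DNA content.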

Assay [3] concerns the target Peptidyl-prolyl cis-trans isomerase NIMA-interacting 1 (Homo sapiens) (UniProt Q13526). The assay can be described thus: qHTS Validation Assay to Find Inhibitors of Pin1 (AID 504536; active means well fitted inhibition curve with a large enough effect in the polarisation, with a control signal flat, not every such curve was filed as active; the % refers to the polarisation; further: potency means the concentration at half of the fitted maximal effect). Particulars: Pin1 fluorescence polarization peptide binding assay; series mostly up to 57.5 µM. Put shortly: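 Fluorescence polarization competition: compounds (titration) displace HiFluor-488-labeled Pin1-1b peptide from Pin1 (0.3 uM final) in pH 7.5 HEPES buffer with DTT, 10 min at room temperature; %Activity normalized to no-enzyme wells, curves fitted.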

For assay [4], the target named is Phosphoglycerate kinase, glycosomal (Trypanosoma brucei brucei) (UniProt P07378). The assay can be described thus: qHTS Validation Assay to Find Inhibitors of Phosphoglycerate Kinase (AID 504547). Further: potency means the concentration at half of the fitted maximal effect. Conditions: enzymatic PGK inhibition, coupled luminescence read-out; series mostly up to 57.5 µM. The method in brief: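 Compounds are pinned into the substrate/PGK mixture, and GAPDH (100nM final) is added to start the reaction by producing 1,3-BPG. After 60 minutes at room temperature, Kinase-Glo Plus is added and luminescence is measured 10 minutes later.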
Chain of Phosphoglycerate kinase, glycosomal (Trypanosoma brucei brucei) (P07378 whole entry, looked up): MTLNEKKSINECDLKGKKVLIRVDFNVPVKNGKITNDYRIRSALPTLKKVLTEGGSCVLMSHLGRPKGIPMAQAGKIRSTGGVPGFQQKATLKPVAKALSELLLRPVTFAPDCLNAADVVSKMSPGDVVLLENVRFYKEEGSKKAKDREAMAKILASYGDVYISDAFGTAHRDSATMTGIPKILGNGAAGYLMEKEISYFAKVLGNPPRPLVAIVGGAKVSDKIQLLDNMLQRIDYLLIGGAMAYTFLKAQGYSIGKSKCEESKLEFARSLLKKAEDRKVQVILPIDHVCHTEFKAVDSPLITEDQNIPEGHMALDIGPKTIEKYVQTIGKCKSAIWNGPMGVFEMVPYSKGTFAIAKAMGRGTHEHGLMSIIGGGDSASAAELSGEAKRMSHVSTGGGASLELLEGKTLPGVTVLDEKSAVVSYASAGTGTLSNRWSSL

The target in assay [5] is phosphoglycerate mutase (Leishmania major) (UniProt Q4Q090). Briefly: qHTS Validation Assay to Find Inhibitors of Phosphoglycerate Mutase (AID 504548). Further: potency means the concentration at half of the fitted maximal effect. Conditions: biochemical enzyme activity; Potency: inhibition qHTS; series mostly up to 57.5 µM. The method in brief: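 L. major PGAM (1.25nM final) was added to substrate buffer and pinned compound, incubated 45 minutes at room temperature, then Kinase-GloPlus added; luminescence read after 10 minutes. Buffer: 100 mM TEA pH 7.6, 5 mM MgCl2, 0.01% Tween-20.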
Chain of phosphoglycerate mutase (Leishmania major) (Q4Q090 1-553): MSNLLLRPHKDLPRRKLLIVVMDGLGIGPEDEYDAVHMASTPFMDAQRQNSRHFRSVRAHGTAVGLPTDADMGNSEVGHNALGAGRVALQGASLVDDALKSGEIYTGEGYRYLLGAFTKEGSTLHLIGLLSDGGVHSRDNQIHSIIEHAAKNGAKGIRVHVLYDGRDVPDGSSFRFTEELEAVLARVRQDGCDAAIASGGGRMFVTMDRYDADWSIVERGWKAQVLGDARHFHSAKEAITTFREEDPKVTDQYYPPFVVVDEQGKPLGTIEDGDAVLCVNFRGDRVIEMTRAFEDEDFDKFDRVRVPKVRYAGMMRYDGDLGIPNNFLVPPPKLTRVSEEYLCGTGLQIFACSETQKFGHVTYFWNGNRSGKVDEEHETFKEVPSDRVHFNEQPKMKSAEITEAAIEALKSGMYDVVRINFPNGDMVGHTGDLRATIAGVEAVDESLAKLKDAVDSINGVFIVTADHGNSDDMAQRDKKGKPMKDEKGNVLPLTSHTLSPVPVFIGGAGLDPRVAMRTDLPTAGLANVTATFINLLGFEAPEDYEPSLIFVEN

Assay [6] concerns the target Ubiquitin carboxyl-terminal hydrolase 1 (Homo sapiens) (UniProt O94782). Briefly: Inhibitors of USP1/UAF1: Pilot qHTS (AID 504865).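 Further: rhodamine fluorescence freed from ubiquitin-rhodamine substrate followed over time; top concentration of the series differs between compounds; nearly all actives have a fitted effect of over 35% in size.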 Conditions: purified USP1/UAF1, Ub-rhodamine cleavage fluorescence; series mostly up to 114 µM. Put shortly: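 In 50mM HEPES pH 7.8 containing 0.5mM EDTA, 1mM TCEP, 0.1 mg/ml BSA and 0.01% Tween-20, 1nM USP1/UAF1 is exposed to compound for 15 min, then Ub-Rho (150nM final) is added and fluorescence is read over time.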

The nature of assay [7]: qHTS for Inhibitors of ATXN expression: Validation of Cytotoxic Assay (AID 588349). Further: potency means the concentration at half of the fitted maximal effect. Conditions: cytotoxicity counter-screen for ATXN expression inhibitors, cell viability; series mostly up to 57.1 µM. Put shortly: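 Titrated compounds are added to cultured HEK293 cells, which are then held at 37 degrees C for 72 hr; loss of intracellular ATP, measured with CellTiter Glo, indicates toxicity.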

Assay [8] in a line: qHTS for Inhibitors of ATXN expression: Validation (AID 588378). Further: nearly all actives have a fitted effect of over 75% in size. Further: potency means the concentration at half of the fitted maximal effect. Particulars: cell-based ATXN2 expression reporter assay, luminescence; series mostly up to 57.1 µM. Put shortly:
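Compounds were pinned onto attached HEK293 cells carrying an ATXN2-firefly luciferase construct and incubated 24 hrs at 37 degrees C. Each well then received a fluorescent viability reagent followed by luciferase substrate for end-point luminescence.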

The target of assay [9] is DNA dC->dU-editing enzyme APOBEC-3G (Homo sapiens) (UniProt Q9HC16). The assay can be described thus: qHTS for inhibitors of Vif-A3G interactions: Validation (AID 588379). Particulars: Vif-A3G protein interaction assay; series mostly up to 46.1 µM. Put shortly: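 Yellow fluorescence (Ex 488, Em 500-530) of Vif-coexpressing HeLa A3G-eYFP cells, scanned by Acumen cytometer, reports blocked A3G degradation. Cells plated at 700/well overnight at 37 deg C before compound addition, then a further overnight compound incubation at 37 deg C.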
Chain of DNA dC->dU-editing enzyme APOBEC-3G (Homo sapiens) (Q9HC16 whole entry, looked up): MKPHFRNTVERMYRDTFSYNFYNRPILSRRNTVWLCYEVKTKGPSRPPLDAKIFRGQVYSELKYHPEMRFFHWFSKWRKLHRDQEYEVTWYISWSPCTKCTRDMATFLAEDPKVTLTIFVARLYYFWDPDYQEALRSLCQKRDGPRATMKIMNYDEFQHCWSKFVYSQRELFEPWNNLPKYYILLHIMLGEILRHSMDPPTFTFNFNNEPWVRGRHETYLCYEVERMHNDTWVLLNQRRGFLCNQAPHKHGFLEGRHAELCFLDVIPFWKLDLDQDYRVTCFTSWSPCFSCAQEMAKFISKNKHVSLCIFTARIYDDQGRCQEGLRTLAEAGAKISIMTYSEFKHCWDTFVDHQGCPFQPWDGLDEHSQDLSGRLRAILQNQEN

Assay [10] is described as follows: Inducers of the Endoplasmic Reticulum Stress Response (ERSR) in human glioma: Validation (AID 504836). Conditions: human glioma cells, ER stress response reporter; series mostly up to 38.3 µM. Put shortly:
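Stably transfected U87-MG glioma cells carrying a GRP78-based luciferase sensor; 16 h compound incubation. Luminescence end-point read 10 min after Bright-Glo addition at room temperature.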

Inconclusive results are not listed. Calls of active or inactive are those of the source. Unless noted, the call rests on the fitted dose curve; in most records, active means well fitted curve in the direction sought with a large enough effect; inconclusive means small, poorly fitted or top-dose-only effect, or another doubt; inactive means no such curve, though single readings can be large; an effect the other way counts as inactive or inconclusive.

Chain of Peptidyl-prolyl cis-trans isomerase NIMA-interacting 1 (Homo sapiens) (Q13526 whole entry, looked up): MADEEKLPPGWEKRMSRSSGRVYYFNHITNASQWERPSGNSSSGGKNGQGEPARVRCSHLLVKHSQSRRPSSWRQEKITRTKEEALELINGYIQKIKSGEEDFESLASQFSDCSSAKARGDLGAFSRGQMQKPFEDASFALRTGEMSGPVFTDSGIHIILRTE
Chain of Galactokinase (Homo sapiens) (P51570 whole entry, looked up): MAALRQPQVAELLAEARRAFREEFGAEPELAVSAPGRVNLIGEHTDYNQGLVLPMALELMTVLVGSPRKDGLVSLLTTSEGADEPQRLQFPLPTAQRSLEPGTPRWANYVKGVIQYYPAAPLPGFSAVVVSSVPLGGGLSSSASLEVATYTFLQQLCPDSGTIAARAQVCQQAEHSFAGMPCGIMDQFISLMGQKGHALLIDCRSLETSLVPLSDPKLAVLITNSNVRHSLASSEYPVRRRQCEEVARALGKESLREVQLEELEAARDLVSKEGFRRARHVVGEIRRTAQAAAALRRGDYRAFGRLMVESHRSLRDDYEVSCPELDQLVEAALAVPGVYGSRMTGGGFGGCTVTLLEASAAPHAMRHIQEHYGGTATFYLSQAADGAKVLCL
Chain of Ubiquitin carboxyl-terminal hydrolase 1 (Homo sapiens) (O94782 whole entry, looked up): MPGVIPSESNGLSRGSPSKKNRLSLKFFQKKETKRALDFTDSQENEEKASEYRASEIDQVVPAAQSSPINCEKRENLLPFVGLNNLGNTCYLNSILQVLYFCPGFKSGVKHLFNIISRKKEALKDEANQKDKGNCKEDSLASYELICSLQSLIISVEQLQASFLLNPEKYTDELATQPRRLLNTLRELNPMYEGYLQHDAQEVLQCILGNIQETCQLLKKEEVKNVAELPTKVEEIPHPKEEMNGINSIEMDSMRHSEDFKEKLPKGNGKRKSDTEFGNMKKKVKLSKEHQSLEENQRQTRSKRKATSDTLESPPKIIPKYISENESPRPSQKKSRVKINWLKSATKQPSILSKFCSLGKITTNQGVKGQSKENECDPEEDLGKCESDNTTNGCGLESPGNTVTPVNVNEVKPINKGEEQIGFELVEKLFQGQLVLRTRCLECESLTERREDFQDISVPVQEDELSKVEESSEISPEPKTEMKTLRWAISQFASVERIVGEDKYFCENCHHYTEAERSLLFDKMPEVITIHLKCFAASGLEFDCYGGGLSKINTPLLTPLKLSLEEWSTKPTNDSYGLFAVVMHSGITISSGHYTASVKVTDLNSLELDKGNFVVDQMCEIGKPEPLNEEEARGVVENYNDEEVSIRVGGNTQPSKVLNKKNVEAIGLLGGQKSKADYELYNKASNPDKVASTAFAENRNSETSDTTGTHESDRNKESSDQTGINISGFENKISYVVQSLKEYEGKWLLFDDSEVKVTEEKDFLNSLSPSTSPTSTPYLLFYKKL

Turning to `N[C@@H](Cn1oc(=O)[nH]c1=O)C(=O)O`, the call in [1] and in assay [9] was inactive. Also, the Potency result in assay [2], in assay [3], in assay [4], in assay [5], in assay [6] and in assay [7] was “inactive” in each case. In assay [8], the Potency result is “inactive”.
Take `NCCc1ccc(S(=O)(=O)F)cc1`: the molecule was called inactive in assay [1] and in assay [10]. The Potency entry in [2], in assay [3], in [4], in [5], in assay [7] and in [8] was “inactive” throughout.
Take `c1ccc2c(N3CCNCC3)cccc2c1`: the outcome in [1] was inactive. Also, the Potency entry in assay [2], in assay [3], in assay [4], in [5], in assay [6] and in [7] was “inactive” each time.
Turning to `NC(Cc1cc(O)c(O)cc1O)C(=O)O` (stereo not given), the result in [1] and in [10] was inactive. Also, the Potency entry in [2], in [5] and in [8] was “inactive” in each case. Further, the Potency was 1.69 µM (active) in assay [3] and 0.338 µM (active) in assay [4].
As for `CCCn1c(=O)c2[nH]c(C3CCCC3)nc2n(CCCOC(=O)c2ccc(S(=O)(=O)F)cc2)c1=O`, the call in [1] and in [10] was inactive. For the same molecule, the Potency entry in assay [2], in assay [4], in [5], in [6], in assay [7] and in [8] was “inactive” each time.
On to `N[C@@H](CCl)C(=O)O`, for which the call in assay [1] was inactive. Besides, the Potency result in [2], in assay [4], in [5], in assay [6], in [7] and in [8] was “inactive” in each case.
For `O=c1c2ccccc2[se]n1-c1ccccc1`, the molecule was classed as inactive in assay [1] and in assay [10]. Also, the Potency entry in assay [3], in [4], in assay [6] and in [8] was “inactive” each time. Besides, the Potency in assay [5] is 7.57 µM (active).
As to `CC(N)Cc1c[nH]c2ccc(O)cc12` (stereo not given), the outcome in assay [1] and in [10] was inactive. Further, the Potency result in assay [2], in assay [4], in assay [5], in [6], in assay [7] and in [8] was “inactive” in each case.
Regarding `Ic1ccccc1CNC1C2CCN(CC2)C1C(c1ccccc1)c1ccccc1` (stereo not given), in assay [1], the outcome was inactive. The Potency result in assay [2], in assay [4], in assay [5] and in assay [6] was “inactive” in each case. In addition, the Potency in assay [7] is 25.1 µM (active); in assay [8], 12.6 µM (active).
As to `CCCCCCCCCCCCCC(=O)O[C@@H]1[C@@H](C)[C@@]2(O)[C@@H](C=C(CO)C[C@@]3(O)C(=O)C(C)=C[C@@H]23)C2C(C)(C)[C@@]21OC(C)=O` (stereo not given in full), the molecule was called inactive in assay [1] and in [10]. Besides, the Potency result in [2], in [4], in assay [5], in assay [7] and in [8] was “inactive” throughout.
